ClpP mod: qHTS Assay for Activators of ClpP; purified B. subtilis ClpP, FRET peptide cleavage, 20 min; Potency, µM (highest dose often 57.5 µM), without a hit: top-dose activity change, negative = active; 340,000 compounds, 1.9% hits; AID 651965, 2013; active = well fitted falling curve with a large enough effect; inconclusive = small, poorly fitted or top-dose-only effect; inactive = no such curve, though single readings can be large or run the other way; also: potency is read from the fitted curve at half-maximal effect; the source files actives as falling curves though it sought activators and does not explain the sign; nearly all actives have a fitted effect of over 65% in size
Target sequence (P80244 whole entry, looked up): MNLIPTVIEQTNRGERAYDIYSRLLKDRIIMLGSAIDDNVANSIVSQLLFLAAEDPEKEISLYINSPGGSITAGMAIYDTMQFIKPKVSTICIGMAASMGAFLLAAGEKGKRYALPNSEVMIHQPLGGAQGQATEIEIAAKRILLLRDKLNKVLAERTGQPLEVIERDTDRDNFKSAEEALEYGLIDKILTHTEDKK
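ClpP 10 microg/mL final, pH 8 Tris/KCl buffer with BSA, glycerol, Tween-20; compound pinned in; FRET-FV substrate; RT 20 min; Ex320/Em430; ΔFRET vs ADEP 5.8 microM, DMSO, no enzyme.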
Rango dissoc inh: qHTS Assay for Inhibitors of RanGTP induced Rango (Ran-regulated importin-beta cargo) - Importin beta complex dissociation | Snurportin-1 (Homo sapiens) + GTP-binding nuclear protein Ran (Homo sapiens) + Importin … | AID 540253, 2011 | Potency, µM (highest dose often 46.1 µM), inactives show at the highest dose activity change, negative = inhibition | 340,000 compounds, 0.071% hits | Biochemical FRET Rango-importin beta, RanGTP-induced dissociation; also: potency is read from the fitted curve at half-maximal effect; % of control where 0% means no effect; nearly all actives have a fitted effect of over 45% in size
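Rango (0.1 uM)–importin beta (0.25 uM) complex; RanGTP-RCC1 trigger; 45 min RT; CFP/YFP FRET read.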
CBFb-RUNX1 inh: qHTS Assay for Compounds Blocking the Interaction Between CBF-beta and RUNX1 for the Treatment of Acute Myeloid Leukemia | Runt-related transcription factor 1 (Homo sapiens) + Core-binding factor subunit beta … | AlphaScreen CBFb-His/RUNX1-biotin binding, biochemical | Potency, µM (doses to about 59.8 µM), for inactives: at the highest dose activity, negative = inhibition, usual class: inhibitors | 230,000 tested, under 10 active | AID 1477, 2009; active = well fitted curve in the direction sought with a large enough effect; inconclusive = small, poorly fitted or top-dose-only effect, or effect the other way, or another doubt; inactive = no such curve, though single readings can be large or run the other way; also: % of control where 0% means no effect
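AlphaScreen binding: CBFb-His and RUNX1-biotin (30 nM each) preincubated 20 min, compound added for 15 min, then nickel and streptavidin beads for 90 min, all at room temperature. Disruption of the interaction by any mechanism counts as activity.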
MBNL1 CUG block: qHTS Assay for Inhibitors of MBNL1-poly(CUG) RNA binding | Muscleblind-like protein 1 (Homo sapiens), Q9NR56 | TR-FRET MBNL1-His/biotin-(CUG)12 binding, 665/545 ratio | Potency, µM (top dose mostly 57.5 µM), for the others: top-dose activity change, negative = inhibition, hits mostly inhibitors | 280,000 compounds, 0.036% hits; active = well fitted inhibition curve with a large enough effect in the signal ratio, with a control signal flat, not every such curve was filed as active; inconclusive = small, poorly fitted or top-dose-only effect, or effect the other way, or a change in a side signal; inactive = no such curve, though single readings can be large or run the other way; the % refers to the signal ratio; also: potency is read from the fitted curve at half-maximal effect; % is scaled to controls: 0 for no effect and ±100 for the full control effect
Target sequence (Q9NR56 whole entry, looked up): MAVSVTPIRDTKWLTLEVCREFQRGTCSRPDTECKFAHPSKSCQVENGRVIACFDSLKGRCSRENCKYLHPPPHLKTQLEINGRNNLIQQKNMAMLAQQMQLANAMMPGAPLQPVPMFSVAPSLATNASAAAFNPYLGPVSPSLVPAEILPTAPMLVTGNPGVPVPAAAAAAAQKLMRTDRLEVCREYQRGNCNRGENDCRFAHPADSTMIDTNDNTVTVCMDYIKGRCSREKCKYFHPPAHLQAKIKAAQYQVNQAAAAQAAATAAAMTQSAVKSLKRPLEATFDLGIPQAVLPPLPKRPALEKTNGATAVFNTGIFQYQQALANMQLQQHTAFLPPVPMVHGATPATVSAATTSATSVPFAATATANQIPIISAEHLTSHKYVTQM
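TR-FRET readout: Ex 340 nm, 665/545 nm emission ratio, normalized to buffer-only (basal) and MBNL1-(CUG)12 controls. Complex of MBNL1-His with Biotin-(CUG)12, compounds 92 nM–58 uM, incubated 60 min at room temperature.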
Rango complex inh: qHTS Assay for Inhibitors of Rango (Ran-regulated importin-beta cargo) - Importin beta complex formation | Rango CFP/YFP FRET sensor + importin beta, 45 min | Potency, µM (titrated, usually from 92.2 µM), for the others: at the top dose inhibition of complex formation | 340,000 compounds, 0.031% hits | AID 540263, 2011;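 also: potency is read from the fitted curve at half-maximal effect; 0% = DMSO wells and 100% = buffer wells lacking importin beta; nearly all actives have a fitted effect of over 15% in size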
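FRET biosensor Rango (snurportin 1 IBB between N-terminal EYFP and C-terminal Cerulean), 50 nM in PBS/1 mM DTT/0.02% Tween-20/0.1% BSA, preincubated 5 min RT with compound; 0.125 microM importin beta added, 45 min RT, CFP/YFP FRET ratio read.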
* = called active by the depositor; [ ] = remark or other dose. This is one part of a sample in which hits are shown more often than they occur. Unless noted, calls follow the shape of the full dose curve.

Screening O=S(=O)(c1ccc(F)cc1F)N1CCN(c2nc(-c3cccs3)nc3ccccc23)CC1 returned ClpP mod 4%.
CCCc1nc(N2CCCC2)c(C#N)c2c1CCCC2 was read as ClpP mod 32µM*, Rango dissoc inh -1%, CBFb-RUNX1 inh 5%, MBNL1 CUG block -8% and Rango complex inh 0%.
`CCOC(=O)Cc1c(C)c2ccc(N(CC)CC)cc2oc1=O` gave ClpP mod 22µM*, Rango dissoc inh inconclusive, CBFb-RUNX1 inh inconclusive, MBNL1 CUG block inconclusive and Rango complex inh inconclusive.
`COC(=O)NCc1ccc(Cl)c(Cl)c1` gave ClpP mod -1%, Rango dissoc inh 6%, CBFb-RUNX1 inh 4%, MBNL1 CUG block -4% and Rango complex inh 1%.
CCCCSc1ccc2nc(-c3ccc(C#N)cc3)cn2c1 was read as ClpP mod inconclusive, Rango dissoc inh 5%, CBFb-RUNX1 inh 17%, MBNL1 CUG block 18% and Rango complex inh 3%.
COCCCNC(=O)C1CCN(Cc2cc3ccccc3n2Cc2cccc(C)c2)CC1 was read as ClpP mod -4%.
`Cn1c(SCc2ccc(C(F)(F)F)cc2)nc2c([nH]c3ccccc32)c1=O` gave ClpP mod -5%.
O=C(NCc1cnc2ccccn12)C1CCC(=O)N(Cc2cccc(F)c2)C1 (stereo unspecified) was read as ClpP mod 16µM*, Rango dissoc inh 0%, MBNL1 CUG block 1% and Rango complex inh -2%.
Cc1cc(N2CCCCC2)n2nc(C)c(-c3ccccc3)c2n1 was read as ClpP mod -18%, Rango dissoc inh -23%, CBFb-RUNX1 inh 14%, MBNL1 CUG block 9% and Rango complex inh 0%.
`CN(C)c1ccc(-c2noc(-c3ccccc3O)n2)cc1` gave ClpP mod 10µM*, Rango dissoc inh -4%, CBFb-RUNX1 inh 6%, MBNL1 CUG block 57% and Rango complex inh 5%.
Screening N#Cc1c(N)oc(-c2ccc3c(c2)OCO3)c1-c1ccc2c(c1)OCO2 returned ClpP mod 14µM*, Rango dissoc inh inconclusive, CBFb-RUNX1 inh -5%, MBNL1 CUG block inconclusive and Rango complex inh inconclusive.
For Cc1ccnc(NC(=O)c2cc(S(=O)(=O)N3CCCCC3)ccc2Cl)c1 the results were ClpP mod 22µM*, Rango dissoc inh 6%, CBFb-RUNX1 inh -4%, MBNL1 CUG block 16% and Rango complex inh 2%.
Screening CCOC(=O)c1cc(C#N)c(NCc2ccccc2)nc1C returned ClpP mod 32µM*, Rango dissoc inh 0%, CBFb-RUNX1 inh 13%, MBNL1 CUG block 5% and Rango complex inh 1%.
For Cc1ccc(-c2cc(C(F)(F)F)c(C#N)c(SCCC#N)n2)o1 the results were ClpP mod 4.5µM*, Rango dissoc inh inconclusive, CBFb-RUNX1 inh 5%, MBNL1 CUG block 18% and Rango complex inh inconclusive.
CCN1CCN(CCC(=O)Nc2cc(OC)cc(OC)c2)CC1 was read as ClpP mod 28µM*, Rango dissoc inh -1%, MBNL1 CUG block -1% and Rango complex inh -2%.
Screening Cc1cc(C)n(-c2nc(NCCO)c3c4c(sc3n2)CCCC4)n1 returned ClpP mod -23%, Rango dissoc inh 8%, CBFb-RUNX1 inh -4%, MBNL1 CUG block 1% and Rango complex inh 7%.
Screening CCc1nn(CC(=O)N2CCN(c3cccc(C(F)(F)F)c3)CC2)c(=O)c2cccn12 returned ClpP mod -2%.
CC(=O)c1c(C)nn(-c2ccccc2)c1C was read as Rango dissoc inh -1%, CBFb-RUNX1 inh 1% and Rango complex inh -3%.
For COc1ccc(-c2nc(CCNC(=O)c3cccs3)cs2)cc1OC the results were ClpP mod 28µM*.
For Cc1ccsc1/C=N/n1cnc2sc(C)c(C)c2c1=O the results were ClpP mod 32µM*, Rango dissoc inh 0%, CBFb-RUNX1 inh -18%, MBNL1 CUG block 3% and Rango complex inh -5%.
Screening CCc1nc(N)c(C#N)c(-c2ccc(F)cc2)c1C returned ClpP mod 28µM*, Rango dissoc inh 3%, CBFb-RUNX1 inh 1%, MBNL1 CUG block 6% and Rango complex inh 1%.
For O=C(c1nn2c(C(F)(F)F)cc(-c3ccccc3)nc2c1Cl)N1CCOCC1 the results were ClpP mod 0%, Rango dissoc inh 4%, CBFb-RUNX1 inh 11%, MBNL1 CUG block inconclusive and Rango complex inh 4%.
`CCN(CC)CC(=O)c1c(C)n(C)c2ccc(OC)cc12` gave ClpP mod -10%.
For c1ccc(-c2n[nH]c(-c3ccccn3)n2)nc1 the results were ClpP mod 25µM*, Rango dissoc inh 0%, CBFb-RUNX1 inh 1%, MBNL1 CUG block -1% and Rango complex inh 1%.
`CCn1cc(/C=N/NS(=O)(=O)c2ccc(C)cc2)c(C)n1` gave ClpP mod -3%, Rango dissoc inh 10%, CBFb-RUNX1 inh 21%, MBNL1 CUG block -14% and Rango complex inh 5%.
`CCN(CC)Cc1c(NC(=O)c2ccc(OC)cc2)sc2c1CCCC2` gave ClpP mod -4%.
O=C1CC2(CCN(C(=O)c3ccc([N+](=O)[O-])cc3)CC2)Oc2ccccc21 was read as Rango dissoc inh -3% and Rango complex inh 0%.
O=C(O)c1ccc2cccc(Cl)c2c1O was read as ClpP mod 18µM*, Rango dissoc inh -6%, CBFb-RUNX1 inh -2%, MBNL1 CUG block 25% and Rango complex inh 0%.
`COc1cc2c(=O)n(Cc3ccccc3)c(=O)n(CC(=O)NCC3CCCO3)c2cc1OC` (stereo unspecified) gave ClpP mod inconclusive, Rango dissoc inh -2%, CBFb-RUNX1 inh 3%, MBNL1 CUG block 0% and Rango complex inh 3%.
For Cc1ccc(S(=O)(=O)N(Cc2cccc(Cl)c2)C(=O)N2CCN(C)CC2)cc1 the results were ClpP mod 14µM*, Rango dissoc inh 12% and Rango complex inh 1%.
COC(=O)[C@@]12C[C@@H](CC(=O)NCc3cccc4ccccc34)C(=O)N(Cc3ccc4c(c3)OCO4)C1=CCC(C)(C)C2 was read as ClpP mod -10%.
CCN(CC)CCCN(Cc1cc2cc3c(cc2[nH]c1=O)OCO3)C(=O)Nc1ccccc1OC was read as ClpP mod 32µM*, Rango dissoc inh -10%, CBFb-RUNX1 inh 11%, MBNL1 CUG block -1% and Rango complex inh 1%.

Screens deposited in PubChem BioAssay by National Center for Advancing Translational Sciences (NCATS).
